# According to article PMC7819943, “Rice protein-binding microarrays: a tool to detect cis-acting elements near promoter regions in rice”:
# Whole data set: some 35,000 sequences, median “fluorescence intensity (a.u.)” near 10,000, cut for the highest 2% near 52,000. The list comes from a sample in which the highest values are over-represented; it also holds similar and randomly drawn sequences.
# Molecular target: T1, OsWOX13 (Oryza sativa, UniProt Q5QMM3 1-267)
# T1 sequence: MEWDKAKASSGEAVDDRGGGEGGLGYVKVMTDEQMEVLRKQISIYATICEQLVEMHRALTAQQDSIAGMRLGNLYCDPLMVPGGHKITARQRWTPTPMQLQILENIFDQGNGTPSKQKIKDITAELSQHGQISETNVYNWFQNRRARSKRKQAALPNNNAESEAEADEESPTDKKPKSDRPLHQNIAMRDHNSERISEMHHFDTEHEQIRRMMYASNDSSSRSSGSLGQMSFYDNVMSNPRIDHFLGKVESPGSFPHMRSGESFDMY
# Test: protein-binding microarray (RPBM); PBS, 2% BSA, 51.3 ng/ul salmon testes DNA, 50 uM zinc acetate, 200 nM TF, 25 C, 1 h; high values mean tight binding
# Conditions: protein: recombinant; tags: N-terminal polyhistidine and DsRed monomer fusion (pET32a); label: CyDye5-dUTP incorporated in the synthesized complementary strand; 3' TTTTT single-stranded linker to array surface; dsDNA, one strand shown
# Procedure, shortened: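 Binding signal is reported as fluorescence intensity per feature (arbitrary units) from an Axon 4000B scanner. Incubation used 200 nM of each Ni–NTA-purified, N-terminally polyhistidine- and DsRed-fused transcription factor from E. coli BL21-CodonPlus on a double-stranded custom Agilent array for 1 h at 25 °C, with 50 µM zinc acetate in the buffer, followed by washing.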
row,Sequence,binding signal
1,AGATACTTAATTAGTGTCTTCTATAAGCAAAGGTCAGGAACGGAGTCACCTAGTGCAG,11300 fluorescence intensity (a.u.)
2,AAATCAATCTGATGGGCCGAATTGGAGGCCCATATCCGTGCGGAGTCACCTAGTGCAG,8660 fluorescence intensity (a.u.)
3,CTTTATTGATAGGATAAAATTGTTACATCGTTTACCAGATCGGAGTCACCTAGTGCAG,52600 fluorescence intensity (a.u.)
4,ATTGTATCTAATTATTGGCAACATGGAAATTAATCTCTTGCGGAGTCACCTAGTGCAG,9160 fluorescence intensity (a.u.)
5,TTTGATCAAAATCAAAACGTCTTATAACCTGAAACGGAGGCGGAGTCACCTAGTGCAG,4210 fluorescence intensity (a.u.)
6,CTAACTCAATGATTAAAATCTCGCCAGATCCCTCCTGCGTCGGAGTCACCTAGTGCAG,16700 fluorescence intensity (a.u.)
7,GCTTAATTGATTAATTTGCTGGACGAGGAATCTTCTATGTCGGAGTCACCTAGTGCAG,64600 fluorescence intensity (a.u.)
8,TCGCTATAATTGACAGCGACCCTACCTTGGGCCACCGGACCGGAGTCACCTAGTGCAG,57100 fluorescence intensity (a.u.)
9,TAAATTTTGACTGATAAGTATAAGTATAAGCGAAAAGATTCGGAGTCACCTAGTGCAG,12400 fluorescence intensity (a.u.)
10,CACTATAGTTACAGTGTAATTACATGCAAGTTACAGTGTACGGAGTCACCTAGTGCAG,5020 fluorescence intensity (a.u.)
11,CAGATATAAATTGAGCGACTTCCAGAGTGATCAGCACTACCGGAGTCACCTAGTGCAG,7440 fluorescence intensity (a.u.)
12,AAACTAACCAGGATCTGGTAATTGGAACGATCCCCATTCCCGGAGTCACCTAGTGCAG,4390 fluorescence intensity (a.u.)
13,GCTAATTTATACAATAGTTGCTTACTATAGAATTAATGCACGGAGTCACCTAGTGCAG,27200 fluorescence intensity (a.u.)
14,CCAAATTTGATTGGCATCTCAAAACTGTCGTATAATTGGGCGGAGTCACCTAGTGCAG,65500 fluorescence intensity (a.u.)
15,TTCAAATTAAGCTGCTTTAGATTATAATCTGAAGCTGGGCCGGAGTCACCTAGTGCAG,17800 fluorescence intensity (a.u.)
16,ACCAAATTAATTTATTAAACATAAAATTGAATATATTTTGCGGAGTCACCTAGTGCAG,46500 fluorescence intensity (a.u.)
17,AATTGATTATTCCTAACAACATTCCGCGGATTAATTTTCTCGGAGTCACCTAGTGCAG,15500 fluorescence intensity (a.u.)
18,AGTCGAGTCAACTTAATTAACTTAACTTCAACCGTCGCTACGGAGTCACCTAGTGCAG,5940 fluorescence intensity (a.u.)
19,TCTAATTACTTCATGATTTGATAATTTGGTGTTACAGTAACGGAGTCACCTAGTGCAG,52400 fluorescence intensity (a.u.)
20,CTAATTTAAATTTGTCTCTTTTCTACCCTCAACCATCATTCGGAGTCACCTAGTGCAG,27200 fluorescence intensity (a.u.)
21,GTGAATTTGATAGGGCGATAAGGATAATAAACAAGAACATCGGAGTCACCTAGTGCAG,3540 fluorescence intensity (a.u.)
22,TTTAATTGTTATGAACACGACAATGTAATCGGATCATAGACGGAGTCACCTAGTGCAG,10100 fluorescence intensity (a.u.)
23,CTAAACACGTTGATGGGCCTGAATGGAGGAAGCCCATCGACGGAGTCACCTAGTGCAG,3790 fluorescence intensity (a.u.)
24,AACTTATTCCAATTATCAAACTCCGCTGCTCAACCAGGCCCGGAGTCACCTAGTGCAG,5860 fluorescence intensity (a.u.)
